An excerpt weighted towards active compounds, which were near 7.3% of everything screened.
ELG1 genotoxic: qHTS screen for small molecules that induce genotoxicity in human embryonic kidney (HEK293T) cells expressing luciferase-tagged ELG1 | HEK293T ELG1-luciferase reporter, luminescence, 16 h | Potency, µM (top dose mostly 46 µM), for inactives: at the top dose activity change, positive = activation, hits mostly activators | hit rate 1.3% among 330,000; also: % of control where 0% means no effect; nearly all actives have a fitted effect of over 60% in size
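ELG1-luciferase HEK293T cells, 2,000/well; compound pinned in; 16 hr, 37 °C, 5% CO2; ONE-Glo, 30 min RT; luminescence on CCD imager.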
FLuc modulator: qHTS profiling assay for firefly luciferase inhibitor/activator using purifed enzyme and Km concentrations of substrates (counterscreen for miR-21 project). Potency, µM (doses to about 57.5 µM), without a hit: at the top dose activity change, negative = inhibition, usual class: inhibitors. Luciferin 4-monooxygenase (Photinus pyralis), P08659. hit rate 6.9% among 360,000. purified FLuc, Km substrates, luminescence inhibition;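 also: plate controls were vehicle for no effect and reference inhibitor for full effect; nearly all actives have a fitted effect of over 55% in size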
Target sequence (P08659 whole entry, looked up): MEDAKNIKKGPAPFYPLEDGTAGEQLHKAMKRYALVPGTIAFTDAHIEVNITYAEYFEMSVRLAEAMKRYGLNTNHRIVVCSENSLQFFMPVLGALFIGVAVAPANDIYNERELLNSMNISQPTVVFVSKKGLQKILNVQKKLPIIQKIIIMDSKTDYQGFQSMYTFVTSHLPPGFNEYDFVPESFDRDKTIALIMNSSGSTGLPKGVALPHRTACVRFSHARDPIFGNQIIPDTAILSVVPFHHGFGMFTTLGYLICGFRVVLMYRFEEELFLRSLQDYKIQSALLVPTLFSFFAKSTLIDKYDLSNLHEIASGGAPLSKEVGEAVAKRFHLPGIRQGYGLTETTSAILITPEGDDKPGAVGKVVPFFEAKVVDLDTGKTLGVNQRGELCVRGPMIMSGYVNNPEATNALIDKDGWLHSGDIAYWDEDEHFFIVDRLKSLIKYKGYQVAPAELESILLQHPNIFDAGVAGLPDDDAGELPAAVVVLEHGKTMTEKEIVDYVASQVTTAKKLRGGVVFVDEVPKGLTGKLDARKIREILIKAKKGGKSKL
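Purified P. pyralis luciferase, 10 nM final, with Km-level 10 uM D-luciferin and 10 uM ATP in 50 mM Tris acetate pH 7.5, 10 mM Mg acetate, 0.01% Tween-20, 0.05% BSA; 6-point qHTS titration about 60 µM downward; luminescence read.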
Rab9 prom act: qHTS Assay for Rab9 Promoter Activators; Huh7 Rab9 promoter-luciferase reporter, luminescence, 24 h; Potency, µM (series often up to 9.22 µM), for inactives: top-dose activation, negative = inhibition, actives largely listed as activators; hit rate 2.8% among 320,000; AID 485297, 2010; also: % of control where 0% means no effect; nearly all actives have a fitted effect of over 60% in size
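Stable Rab9-luc Huh7, 1500 cells/well, 2 h settle; cmpd in DMSO, 24 h, 37 °C/5% CO2; luciferase reagent 10 min RT; luminescence.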
Luc counter: Counterscreen for Luciferase (Kinase-Glo TM) Inhibition; hit rate 0.28% among 200,000; Kinase-Glo luciferase, ATP luminescence, 8 min; AID 1379, 2008; Potency, µM (doses to about 38.3 µM), without a hit: top-dose activity change, negative = inhibition, most hits filed as inhibitors; also: % is scaled to controls: 0 for no effect and ±100 for the full control effect; nearly all actives have a fitted effect of over 60% in size
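Compound is pinned into ATP-containing buffer (10 uM ATP, imidazole pH 7.2, 7 mM MgCl2). Kinase-Glo luciferase reagent is then added. Light output is recorded following an 8-min room-temperature incubation.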
NPC1 prom act: qHTS Assay for NPC1 Promoter Activators; Huh7 NPC1 promoter luciferase reporter, 24 h; hit rate 2.4% among 320,000; Potency, µM (top dose mostly 9.22 µM), inactives show top-dose activation, actives largely listed as activators; AID 485313, 2010; also: % of control where 0% means no effect; nearly all actives have a fitted effect of over 60% in size
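Huh7 reporter cells (NPC1 promoter driving luciferase) are dosed with compound for 24 h at 37 °C, 5% CO2; luciferase detection reagent is then added and luminescence measured after 10 min at ambient temperature.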
SMN2 splice up: qHTS Assay for Enhancers of SMN2 Splice Variant Expression; Potency, µM (highest dose often 46.1 µM), without a hit: top-dose activity change, positive = activation, actives largely listed as activators; hit rate 2.8% among 210,000; AID 1458, 2008; HEK293 SMN2-luciferase splicing reporter, luminescence, 30-36 h; also: % of control where 0% means no effect; nearly all actives have a fitted effect of over 55% in size
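HEK293 cells carry an SMN2 minigene-luciferase reporter in which exon 7 inclusion puts luciferase in frame. Cells were seeded at 2000 cells/well, attached for 10-12 hours, then exposed to compounds for 30-36 hours at 37C before ONE-Glo luminescence.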
* = called active by the depositor; ? = inconclusive; nt = no result given; ! = not confirmed by another sample; [ ] = remark or other dose. Calls follow the shape of the dose curve; as a rule, active = well fitted curve in the direction sought with a large enough effect; inconclusive = small, poorly fitted or top-dose-only effect, or another doubt; inactive = no such curve, though single readings can be large; an effect the other way counts as inactive or inconclusive. Potency is read from the fitted curve at half-maximal effect.

SMILES	ELG1 genotoxic	FLuc modulator	Rab9 prom act	Luc counter	NPC1 prom act	SMN2 splice up
COc1ccc(NC2CCCN(C(=O)CN3CCOC3=O)C2)cc1 (stereo unspecified)	?	11µM*	?	nt	?	nt
O=C(N/N=C/c1cc2c(cc1Br)OCO2)c1cc2ccccc2o1	6%	9.5µM*	22%	nt	22%	nt
c1ccc(-n2ncc3c(N4CCC5(CC4)OCCO5)ncnc32)cc1	4.1µM*	13µM*	?	-3%	2.5µM*	13µM*
COc1ccc(Oc2ncc3nc(C)c(=O)n(Cc4ccc(F)cc4)c3n2)cc1	nt	nt	nt	-1%	nt	-49%
COc1ccc(-c2nc(SCC(=O)Nc3ccc4c(c3)OCO4)c(-c3ccc(F)cc3)[nH]2)cc1OC	nt	-12%	nt	nt	nt	12%
CCOC(=O)c1c(C)[nH]c(C(=O)OCCOc2ccccc2C)c1C	?	3.4µM*	4µM*	6%	4µM*	3.5µM*
CC(=O)Nc1ccc(/C=N/Nc2nncc3ccccc23)cc1	15%	12µM*	1.1µM*	nt	2.8µM*	nt
N#Cc1ccccc1NC(=O)CSc1nccn1CCc1ccccc1	21µM*	21µM*	?	-1%	?	?
O=C(c1cc(-c2cccs2)on1)N1CCN(c2ccccc2)CC1	0%	17µM*	2%	-5%	-2%	3%
CC(C)(C)C(=O)C1C(=O)c2ccccc2C1=O	nt	nt	nt	nt	nt	-5%
N=C(c1ccc([N+](=O)[O-])cc1)N1CCCCC1	-4%	-2%	-12%	-1%	-3%	-8%
C/C(=N/OC(=O)c1ccc(F)cc1)c1ccc(C)cc1	1%	0.67µM*	-8%	-6%	1%	-6%
Cc1occc1C(=O)N/N=C/C=C/c1ccc(N(C)C)cc1	?	24µM*	2.5µM*	nt	4.5µM*	nt
O=C(CCN1CCc2ccccc21)c1ccc2c(c1)OCCO2	14%	8.5µM*	?	-6%	?	-5%
CC1CCc2onc(C(=O)N3CCN(c4ccc(Cl)cc4)CC3)c2C1 (stereo unspecified)	nt	5%	nt	nt	nt	nt
COc1ccccc1/C=C1\SC(=S)N(CCC(=O)NCCCn2ccnc2)C1=O	4%	?	-5%	nt	-3%	nt
CSc1nnc(N2C(=O)C(O)=C(C(=O)c3ccc(C)o3)C2c2ccc(C)cc2)s1 (stereo unspecified)	1.3µM*	?	0.79µM*	nt	0.63µM*	nt
O=C(O)CSc1ccc2ccccc2n1	-2%	1%	-4%	-1%	2%	-9%
CCC(=O)Nc1cccc(-n2nnnc2SCC(=O)NCc2ccco2)c1	10%	3%	2%	1%	5%	-10%
COc1cc(-c2nc(-c3cccc(C)c3)no2)cc(OC)c1OC	1%	?	5%	0%	8%	29%
CC(C)(C)c1ccc(C(=O)Nc2cccc(C(=O)N3CCOCC3)c2)cc1	?	0.54µM*	0.89µM*	nt	1.3µM*	nt
COc1cccc(CN(C)C(=O)c2ccccc2Sc2ccccc2C#N)c1OC	12%	8.5µM*	0.45µM*	nt	0.32µM*	nt
C/C(=N\Nc1ccccn1)c1cccs1	?	6.7µM*	3.2µM*	-3%	3.5µM*	32µM*
C/C(=N\NC(=O)c1cc2ccccc2cc1O)c1ccc(C)o1	0%	9.5µM*	?	nt	27%	nt
CCCCc1nc2c(c3c1C[C@H](C)OC3)CN(S(=O)(=O)CCCC)CC2	nt	nt	nt	-7%[7.66 µM]	nt	0%[9.22 µM]
SMILES	ELG1 genotoxic	FLuc modulator	Rab9 prom act	Luc counter	NPC1 prom act	SMN2 splice up
O=C(/C=C/c1ccc(Cl)cc1)NCc1ccco1	12%	13µM*	21%	-3%	6%	24%
Cc1ccc([N+](=O)[O-])cc1N=Cc1ccc(Br)s1	9%	13µM*	-1%	2%	?	?
C=CCOC(=O)N[C@H](C[N+](=O)[O-])c1ccccc1	nt	nt	nt	3%	nt	-1%
Cc1ccsc1/C=N/N=C1\C(=O)Nc2ccccc21	10%	?	23%	-1%	?	0%
COc1ccc(CCNC(=O)Cc2c(C)c3c(cc(C)c4c(C)coc43)oc2=O)cc1	nt	-1%	nt	nt	nt	10%
Cc1cc(C)cc(C(=O)Nc2c(C(=O)Nc3ccccc3F)oc3ccccc23)c1	nt	-1%	nt	nt	nt	?
O=C(O)c1cccc(Nc2ccc([N+](=O)[O-])cn2)c1	0%	?	7%	nt	1%	nt
Cc1cccc(N/N=C/c2ccc(C)s2)c1	?	12µM*	?	nt	?	nt
Cc1ccccc1NC(=O)c1c(NC(=O)C(F)(F)F)sc2c1CCCCC2	nt	11µM*	nt	nt	nt	-41%
CS(=O)(=O)Nc1ccc(C(=O)NCCc2ccccc2)cc1	?	?	2µM*	-4%	?	11µM*
CN(Cc1ccco1)c1ccnc(-c2ccoc2)n1	nt	nt	nt	1%	nt	-1%
CCCNC(=O)c1ccc(COc2ccc(C)cc2)o1	1%	-11%	-2%	nt	2%	nt
CCC(=O)c1ccc(O)cc1	2%	5%	-2%	-1%	-2%	-17%
O=C(COc1ccccc1Cl)Nc1cc(NC(=O)COc2ccccc2Cl)cc(C(=O)O)c1	?	?	4µM*	nt	?	nt
O=c1c(-c2ccc3c(c2)OCCO3)coc2cc(O)cc(O)c12	2.5µM*	4.8µM*	?	-17%	1.8µM*	6.3µM*
O=C(N/N=C/c1c[nH]c2ccccc12)c1ccc(Br)cc1	?	6.7µM*	?	nt	26%	nt
CCC(=O)N1CCCc2cc(S(=O)(=O)Nc3ccc(C)c(C)c3)ccc21	nt	-15%	nt	nt	nt	-45%
C/C(=C\c1ccccc1)C(=O)NCCc1ccccc1	4.6µM*	3.4µM*	0.71µM*	3%	1.4µM*	11µM*
CCOC(=O)c1cccc(NC(=O)c2cccnc2)c1	-4%	-5%	0%	-4%	10%	-8%
Cc1cccc(NC(=O)c2cc(C)nc3ccccc23)c1	3%	-1%	-2%	nt	0%	nt
Clc1ccc(CSCCc2ccncc2)cc1Cl	nt	nt	nt	-3%[7.66 µM]	nt	-5%[9.22 µM]

Screening results as filed in PubChem.
